Data reported in PubChem BioAssay (NCATS).
Inconclusive results are not listed. Where a call stands in place of a potency, no number is given. Activity calls are given as the source filed them. Unless noted, calls follow the shape of the full dose curve.

Test system: not listed separately
Assay: qHTS for Inhibitors of Plasmodium falciparum (CP250) proliferation (AID 504320; active = well fitted inhibition curve with a large enough effect)
Details: P. falciparum CP250 in erythrocytes, SYBR Green DNA, 72 h; series mostly up to 6.7 µM
Summary of the method: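 Erythrocytes infected with P. falciparum line (0.3% parasitemia, 2.5% hematocrit final) incubated with compounds 72 h at 37 °C, 5% CO2; SYBR Green lysis buffer added, fluorescence read next day. Normalized to 0.29 uM artemisinin and DMSO.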

| Structure (SMILES) | Potency |
| --- | --- |
| COC(=O)N[C@@H](c1cccc(F)c1)C(C(C)=O)C(=O)OC (some centres not stated) | inactive |
| CC(=O)C1=C(C)N(Cc2ccccc2)C(=O)NC1c1ccc(Br)cc1 (configuration not stated) | inactive |
| C=CC1=C2C=C(C3CC3)N(CCOC)C=C2C(=O)C(C)(OC(=O)c2ccco2)C1=O (configuration not stated) | inactive |
| COCC=CC1=CC2=CC(=O)C(C)(OC(=O)c3cnc4ccccc4n3)C(=O)C2=CN1CC1CC1 (configuration not stated) | inactive |
| C=CCN1C(=O)CC[C@@]23C1=NC(C(=O)OC)=C(C(=O)OC)[C@@H]2N(C)c1ccccc13 | inactive |
| COC(=O)NC(c1ccccc1)c1c[nH]c2ccc(OC)cc12 (configuration not stated) | inactive |
| CCCC[C@]12Cc3cc(OC)c(OC)cc3[C@H](O1)C1=C(CC3(CCCCC3)OC1=O)O2 | inactive |
| C=C(C)C(O)C=Cc1ccc(C(F)(F)F)cc1 (configuration not stated) | inactive |

Target: Atrial natriuretic peptide receptor 1 (Homo sapiens) (UniProt P16066)
Assay: Natriuretic polypeptide receptor (hNpr1) antagonism - Pilot CMLD screen (AID 1347052);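 also: cGMP level read as GloSensor luciferase luminescence after agonist stimulation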; also: potency is read from the fitted curve at half-maximal effect
Details: HEK293 hNpr1 GloSensor cGMP luminescence, ANP-stimulated; series mostly up to 9.22 µM

Sequence of Atrial natriuretic peptide receptor 1 (Homo sapiens) (P16066 whole entry, looked up): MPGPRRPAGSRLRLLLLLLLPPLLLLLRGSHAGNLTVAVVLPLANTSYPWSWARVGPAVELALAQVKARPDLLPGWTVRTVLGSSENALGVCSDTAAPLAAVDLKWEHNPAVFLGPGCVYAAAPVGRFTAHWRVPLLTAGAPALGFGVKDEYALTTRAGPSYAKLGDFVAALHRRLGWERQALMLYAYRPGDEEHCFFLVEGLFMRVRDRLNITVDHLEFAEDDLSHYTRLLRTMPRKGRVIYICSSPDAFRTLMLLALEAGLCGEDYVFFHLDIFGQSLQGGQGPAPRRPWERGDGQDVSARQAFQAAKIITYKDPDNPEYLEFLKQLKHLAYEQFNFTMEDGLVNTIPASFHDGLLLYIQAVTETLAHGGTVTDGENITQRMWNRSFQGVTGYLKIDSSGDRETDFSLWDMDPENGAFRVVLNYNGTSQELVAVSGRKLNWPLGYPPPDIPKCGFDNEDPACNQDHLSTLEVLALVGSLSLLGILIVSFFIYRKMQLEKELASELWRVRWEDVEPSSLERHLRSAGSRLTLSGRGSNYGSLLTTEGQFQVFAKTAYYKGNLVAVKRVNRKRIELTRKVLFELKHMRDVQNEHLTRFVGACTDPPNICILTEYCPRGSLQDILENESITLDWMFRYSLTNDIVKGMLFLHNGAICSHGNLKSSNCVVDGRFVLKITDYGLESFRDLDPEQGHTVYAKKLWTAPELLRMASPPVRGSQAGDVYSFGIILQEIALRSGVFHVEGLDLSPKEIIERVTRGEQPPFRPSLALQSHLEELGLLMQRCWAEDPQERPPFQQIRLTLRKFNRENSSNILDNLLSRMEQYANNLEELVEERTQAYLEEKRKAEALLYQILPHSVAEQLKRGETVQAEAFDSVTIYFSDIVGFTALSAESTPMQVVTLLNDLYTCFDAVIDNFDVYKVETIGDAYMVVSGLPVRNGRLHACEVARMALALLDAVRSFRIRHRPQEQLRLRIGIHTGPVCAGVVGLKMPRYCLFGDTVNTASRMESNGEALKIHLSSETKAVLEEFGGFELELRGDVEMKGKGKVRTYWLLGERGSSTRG

| Structure (SMILES) | Potency |
| --- | --- |
| COC(=O)[C@H]1[C@@H](c2ccccc2)NC(=O)N(Cc2ccccc2)[C@@H]1C | inactive |
| COc1cccc([C@H]2Oc3ccc(OC)cc3C(=NOC[C@@H](O)COCc3ccco3)[C@H]2O)c1 | inactive |
| COC(=O)CC=C[C@@H](C)[C@H](OC)c1c(Br)ccc2c1OCO2 | inactive |
| C=CCN=C1NC(c2cccc(F)c2)C(C(=O)OC)=C(C)N1Cc1ccccc1 (configuration not stated) | inactive |
| CC=COC(=O)N[C@@H](c1ccccc1)[C@]1(C(=O)OC)CCCC1=O | inactive |
| COC(=O)N1C(c2ccccc2)=Cc2ccccc2C1CC(C)=O (configuration not stated) | inactive |
| CC(C)=CCN1C(=O)[C@]2(O[C@H](C)CC3=CCCC32)c2c(Br)cccc21 (some centres not stated) | inactive |
| COC(=O)C[C@H]1c2ccccc2C2=C(C[C@@H](C)[C@H]3C(=O)NC(=O)[C@@H]23)N1C(=O)OC | inactive |
| COCCN1C(=O)NC(c2cccc(C(F)(F)F)c2)C(C(C)=O)=C1C (configuration not stated) | inactive |
| CC1(OC(=O)CCc2ccccc2)C(=O)C=C2C=C(c3ccsc3)OC=C2C1=O (configuration not stated) | inactive |
| O=P1(O)Oc2c(c(-c3ccccc3)cc3ccc4ccccc4c23)-c2c(-c3ccccc3)cc3ccc4ccccc4c3c2O1 | inactive |
| COC(=O)N1C(C2CC2)=Cc2ccccc2C1CC(C)=O (configuration not stated) | inactive |
| CC(C)=CCN1C(=O)[C@]2(OCCC=C[C@H]2C)c2c(Br)cccc21 | inactive |
| COC(=O)CC=C1c2ccc(OC)cc2[C@@H](OC)[C@@H]1C | inactive |
| C#CCN1C(=O)[C@]2(O[C@H](C)CC3=CCCC32)c2c(Br)cccc21 (some centres not stated) | inactive |
| COC(=O)N[C@H](c1ccccc1)C(C(=O)OC)C(=O)OC | inactive |
| C[C@@H]1CC[C@H]2C(=O)N(Cc3ccccc3)C[C@@H](O)CN2[C@@H]1c1cccc(Br)c1 | inactive |
| COc1cc2c(c(OC)c1OC)CC(C)=C(C)CC2NC(=O)C(F)(F)F (configuration not stated) | inactive |
| CC1(O)C(=O)C=C2C=C(c3ccc(C#N)cc3)OC=C2C1=O (configuration not stated) | inactive |
| COCCN1C(=O)NC(c2ccco2)C(C(=O)OC)=C1C (configuration not stated) | inactive |

| Structure (SMILES) | Potency |
| --- | --- |
| CC(CCC#N)[N+](=O)[O-] (configuration not stated) | 5.31 µM (active) |
| COC[C@@H](OC(C)=O)[C@H]1OCc2ccccc2[C@H]1C=Cc1ccccc1 | inactive |
| COc1ccc(-c2nc3c(c4c2C[C@H](c2ccccc2)OC4)CN(C(=O)Nc2cccc(C#N)c2)CC3)c(C)c1 | inactive |
| COc1ccc(COC(=O)NN=C2C[C@@H](O)[C@@H](O)[C@@H]3[C@H]4C(=O)N([C@@H](C)c5ccccc5)C(=O)[C@@H]4CC[C@H]23)cc1 | inactive |
| CC1(OC(=O)C2CCCC2)C(=O)C=C2C=C(c3ccsc3)N(C3CC3)C=C2C1=O (configuration not stated) | inactive |
| CC(C)(C)Nc1oc(-c2ccccc2)nc1-c1ccccc1 | inactive |
| COc1ccc(NC2=CC(c3ccccc3)N(c3ccc(OC)cc3)C2=O)cc1 (configuration not stated) | inactive |
| C[C@H]1[C@H](N=[N+]=[N-])[C@H](O)CCO[C@@H]1c1ccccc1 | inactive |
| COC(=O)[C@H](Cc1ccccc1)NC(=O)O[C@@H]1C(=O)c2cc(OC)ccc2O[C@H]1c1ccc(OC)c(Br)c1 | inactive |
| CC#CCN1c2ccccc2[C@]23CCC(=O)N(Cc4cccc(C(F)(F)F)c4)C2=NC(C(=O)OC)=C(C(=O)OC)[C@H]13 | inactive |
| COC1=C[C@H](C(=O)NCc2ccc(Br)cc2)[C@H](C)[C@@H](c2ccccc2)CC1=O | inactive |
| COC(=O)N[C@@H](c1cccc(F)c1)C(C(C)=O)C(=O)OC (some centres not stated) | inactive |
| CC(=O)C1=C(C)N(Cc2ccccc2)C(=O)NC1c1ccc(Br)cc1 (configuration not stated) | inactive |
| C=CC1=C2C=C(C3CC3)N(CCOC)C=C2C(=O)C(C)(OC(=O)c2ccco2)C1=O (configuration not stated) | inactive |
| COCC=CC1=CC2=CC(=O)C(C)(OC(=O)c3cnc4ccccc4n3)C(=O)C2=CN1CC1CC1 (configuration not stated) | inactive |
| C=CCN1C(=O)CC[C@@]23C1=NC(C(=O)OC)=C(C(=O)OC)[C@@H]2N(C)c1ccccc13 | inactive |
| COC(=O)NC(c1ccccc1)c1c[nH]c2ccc(OC)cc12 (configuration not stated) | inactive |
| CCCC[C@]12Cc3cc(OC)c(OC)cc3[C@H](O1)C1=C(CC3(CCCCC3)OC1=O)O2 | inactive |
| C=C(C)C(O)C=Cc1ccc(C(F)(F)F)cc1 (configuration not stated) | 5.31 µM (active) |
